Laboratory results as given in PubChem BioAssay (Tox21).
Values joined by “and” are separate entries in the source; they are usually repeats but may differ in a detail not shown here. Equal entries are not always repeated. Inconclusive results are not listed. Active and inactive are the calls of the source. Calls come from the whole dose curve.
% is set by controls: 0 for no effect and ±100 for the full control effect.

These molecules were tested against 5-hydroxytryptamine receptor 2A (Homo sapiens) (UniProt P28223) (assay: 5-hydroxytryptamine receptor 2A (HTR2A) small molecule agonists, cell-based qHTS assay (AID 1963587; note: nearly all actives have a fitted effect of over 30% in size; note: potency is the fitted concentration of half-maximal effect)). Settings: HTR2A-CHO cells, calcium flux fluorescence, agonist mode; series mostly up to 76.8 µM; activation: at the top concentration.
5-hydroxytryptamine receptor 2A (Homo sapiens), sequence (P28223 whole entry, looked up): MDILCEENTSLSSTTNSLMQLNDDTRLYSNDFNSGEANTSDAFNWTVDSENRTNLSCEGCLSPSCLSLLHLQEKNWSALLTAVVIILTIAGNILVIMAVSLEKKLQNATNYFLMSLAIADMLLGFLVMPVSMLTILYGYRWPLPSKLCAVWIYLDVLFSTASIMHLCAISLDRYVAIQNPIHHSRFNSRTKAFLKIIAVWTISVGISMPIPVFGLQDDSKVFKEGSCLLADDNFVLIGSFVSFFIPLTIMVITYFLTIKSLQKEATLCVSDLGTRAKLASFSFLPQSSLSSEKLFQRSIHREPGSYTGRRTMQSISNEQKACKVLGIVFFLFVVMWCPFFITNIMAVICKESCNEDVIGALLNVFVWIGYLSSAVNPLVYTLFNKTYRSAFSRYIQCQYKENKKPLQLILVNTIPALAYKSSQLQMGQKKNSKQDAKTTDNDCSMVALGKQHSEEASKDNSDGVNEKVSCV
Summary of the method: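 Kinetic calcium-flux fluorescence (2 min, 1 sec intervals) after compound addition in agonist mode. HTR2A-CHO cells were cultured 18 h, then dye-loaded 1 h at 37 C.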
For CO[Si](OC)(OC)c1ccccc1, the “activation” value was 0.517% (inactive).
With O=C(c1ccc(Cl)cc1)c1ccc(Cl)cc1 the “activation” value was 1.05% (inactive).
For CC(C)c1cccc(O)c1, the “activation” value was -1.36% (inactive).
For COc1cccc(OC)c1C(=O)N[C@@H]1C(=O)N2[C@@H]1SC(C)(C)[C@@H]2C(=O)O, the “activation” value was 0.549% [at 35.6 µM] (inactive).
With O=P(OC(CCl)CCl)(OC(CCl)CCl)OC(CCl)CCl the Potency was 43.4 µM (active) and 2.19 µM (active).
In the case of CC/C=C\CC1=C(C)CCC1=O, the “activation” value is reported as -1.79% (inactive).
For CCC(C)S (stereo not drawn), the activation was 0.646% [at 2.65 µM] (inactive).
c1ccc2c(c1)CCc1ccccc1N2 was tested, and the Potency was “inactive”.
In the case of CCCCOC(=O)C(C)OC(=O)CCC (stereo not drawn), the “activation” value is reported as -2.2% (inactive).
With CCCC=O the “activation” value was 0.342% (inactive).

What follows are molecules tested against Muscarinic acetylcholine receptor M1 (Homo sapiens) (UniProt P11229) (assay: Cholinergic receptor muscarinic 1 (CHRM1) small molecule antagonists, cell-based qHTS assay (AID 1963588; note: nearly all actives have a fitted effect of over 40% in size)). Settings: CHRM1-CHO antagonist mode, calcium flux fluorescence; series mostly up to 61.5 µM; activity, negative = inhibition: at the top concentration.
Muscarinic acetylcholine receptor M1 (Homo sapiens), sequence (P11229 whole entry, looked up): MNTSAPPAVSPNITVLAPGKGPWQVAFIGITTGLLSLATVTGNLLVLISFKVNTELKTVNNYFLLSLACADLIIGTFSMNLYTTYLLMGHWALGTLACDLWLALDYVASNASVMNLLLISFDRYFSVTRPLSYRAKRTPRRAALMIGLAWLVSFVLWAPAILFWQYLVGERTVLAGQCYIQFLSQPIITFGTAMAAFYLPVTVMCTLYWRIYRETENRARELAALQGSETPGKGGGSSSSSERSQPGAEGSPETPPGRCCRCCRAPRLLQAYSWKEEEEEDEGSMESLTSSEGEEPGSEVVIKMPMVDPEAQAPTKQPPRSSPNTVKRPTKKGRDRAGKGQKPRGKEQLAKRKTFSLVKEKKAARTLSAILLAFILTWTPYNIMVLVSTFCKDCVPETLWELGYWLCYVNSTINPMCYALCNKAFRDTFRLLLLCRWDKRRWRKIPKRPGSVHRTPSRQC
Summary of the method: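 CHRM1-CHO calcium-flux assay, antagonist mode. Cells were seeded 18 h, dye-loaded 1 h at 37 C and given compound for 5 min at RT, then acetylcholine was added at 50nM. FDSS fluorescence was read 3 min; 15 concentrations, three runs.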
For CC(C)COC(=O)c1ccc(N)cc1, the “activity, negative = inhibition” value was 1.17% [at 28.3 µM] (inactive).
In the case of CCCc1cc(C(N)=S)ccn1, the “activity, negative = inhibition” value is reported as 14.9% [at 28.3 µM] (inactive).
With CCCCCCCCCCCCCCO the Potency was “inactive”.
For O=C(O)c1ccco1, the “activity, negative = inhibition” value was 1.8% (inactive).
CSc1cnccn1 was tested, and the “activity, negative = inhibition” value was -1.73% (inactive).
In the case of CCCCCCCOC(C)=O, the “activity, negative = inhibition” value is reported as -3.83% (inactive).
In the case of CCc1cnc(C(=O)O)c(C(=O)O)c1, the “activity, negative = inhibition” value is reported as 36.3% (inactive).
In the case of NS(=O)(=O)c1ccc(NC(=O)CCC(=O)O)cc1, the “activity, negative = inhibition” value is reported as -2.28% [at 28.3 µM] (inactive).
In the case of COc1ccc(C(=O)CC(=O)c2ccc(C(C)(C)C)cc2)cc1, the Potency is reported as “inactive”.
For CCO[Si](OCC)(OCC)c1ccccc1, the “activity, negative = inhibition” value was 6.9% (inactive).
With CC(C)(C)c1ccc(CCC=O)cc1 the “activity, negative = inhibition” value was -13.7% (inactive).
For FC(F)(F)c1cccc(Cl)c1, the “activity, negative = inhibition” value was -16.3% (inactive).
For Nc1ccc(NCCO)c([N+](=O)[O-])c1, the “activity, negative = inhibition” value was -4.96% (inactive).
In the case of IC(I)I, the Potency is reported as “inactive”.
For Cc1cccc(Cl)c1, the “activity, negative = inhibition” value was 17.9% (inactive).
For CC1=CCC(C(C)C)=CC1, the “activity, negative = inhibition” value was 11.2% (inactive).
In the case of CC1(C)C(C=C(Cl)Cl)C1C(=O)OCc1cccc(Oc2ccccc2)c1 (stereo not drawn), the “activity, negative = inhibition” value is reported as 11.6% (inactive).
For CCCOCCOCCOCCO, the “activity, negative = inhibition” value was 3.78% (inactive).
